The results in this text go back to the supplement of paper PMC10849652.

Of roughly 7,900 targets only a part is listed; those with a hit were picked by preference. About 0.6% of all pairs of compound and target were hits. A number with no mark means an inactive call.

UniProt Q9NX61, sequence (Q9NX61 whole entry, looked up): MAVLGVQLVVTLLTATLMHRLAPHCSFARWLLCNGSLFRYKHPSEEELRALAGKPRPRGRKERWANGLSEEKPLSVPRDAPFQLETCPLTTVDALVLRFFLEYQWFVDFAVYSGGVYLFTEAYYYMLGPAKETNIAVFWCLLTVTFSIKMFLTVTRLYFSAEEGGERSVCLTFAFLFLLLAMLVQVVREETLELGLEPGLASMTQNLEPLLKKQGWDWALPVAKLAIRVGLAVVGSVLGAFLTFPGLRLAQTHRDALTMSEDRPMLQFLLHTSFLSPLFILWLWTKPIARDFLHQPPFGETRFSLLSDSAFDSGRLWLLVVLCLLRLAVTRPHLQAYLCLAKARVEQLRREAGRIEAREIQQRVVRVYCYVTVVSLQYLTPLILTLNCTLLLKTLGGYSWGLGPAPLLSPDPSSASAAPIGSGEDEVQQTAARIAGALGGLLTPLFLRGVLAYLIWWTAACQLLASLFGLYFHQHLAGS
UniProt Q9Y4E8, sequence (Q9Y4E8 whole entry, looked up): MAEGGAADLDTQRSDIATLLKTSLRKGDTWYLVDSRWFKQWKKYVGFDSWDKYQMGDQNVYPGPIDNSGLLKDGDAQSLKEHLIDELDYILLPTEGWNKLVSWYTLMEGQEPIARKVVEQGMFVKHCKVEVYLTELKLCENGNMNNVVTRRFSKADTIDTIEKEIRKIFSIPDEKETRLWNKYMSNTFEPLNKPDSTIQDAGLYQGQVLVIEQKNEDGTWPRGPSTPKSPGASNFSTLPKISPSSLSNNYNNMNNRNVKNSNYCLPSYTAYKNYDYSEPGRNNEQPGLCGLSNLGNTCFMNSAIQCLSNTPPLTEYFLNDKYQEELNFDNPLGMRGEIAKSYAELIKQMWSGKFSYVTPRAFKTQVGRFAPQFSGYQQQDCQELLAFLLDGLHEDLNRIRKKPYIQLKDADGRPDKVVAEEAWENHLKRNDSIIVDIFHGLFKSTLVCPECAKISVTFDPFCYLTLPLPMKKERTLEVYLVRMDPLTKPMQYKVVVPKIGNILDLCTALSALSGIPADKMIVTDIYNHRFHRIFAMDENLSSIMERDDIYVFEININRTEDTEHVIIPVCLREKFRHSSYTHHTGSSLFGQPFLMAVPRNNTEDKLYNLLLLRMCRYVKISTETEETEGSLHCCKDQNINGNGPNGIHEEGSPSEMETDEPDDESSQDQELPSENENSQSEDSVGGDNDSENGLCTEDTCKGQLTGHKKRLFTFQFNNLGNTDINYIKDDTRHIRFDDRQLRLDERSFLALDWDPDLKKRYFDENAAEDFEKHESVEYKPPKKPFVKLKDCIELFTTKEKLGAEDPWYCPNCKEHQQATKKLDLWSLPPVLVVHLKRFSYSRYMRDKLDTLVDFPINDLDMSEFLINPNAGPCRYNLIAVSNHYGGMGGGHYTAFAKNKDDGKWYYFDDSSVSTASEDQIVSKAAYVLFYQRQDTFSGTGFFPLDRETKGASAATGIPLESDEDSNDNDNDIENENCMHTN
UniProt A5PLN9, sequence (A5PLN9 whole entry, looked up): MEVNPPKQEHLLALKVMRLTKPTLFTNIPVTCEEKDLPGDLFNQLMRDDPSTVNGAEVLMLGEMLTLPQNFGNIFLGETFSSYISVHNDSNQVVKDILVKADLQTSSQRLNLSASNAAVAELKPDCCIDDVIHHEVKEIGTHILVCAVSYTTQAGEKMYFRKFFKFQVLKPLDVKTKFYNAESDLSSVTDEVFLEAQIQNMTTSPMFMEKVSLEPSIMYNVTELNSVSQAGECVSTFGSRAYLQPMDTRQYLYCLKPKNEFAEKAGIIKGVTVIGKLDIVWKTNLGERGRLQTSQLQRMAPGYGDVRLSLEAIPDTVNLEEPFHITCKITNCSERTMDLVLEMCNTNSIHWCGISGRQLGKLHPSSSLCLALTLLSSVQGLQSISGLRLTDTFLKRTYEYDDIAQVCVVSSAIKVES
UniProt P13010, sequence (P13010 whole entry, looked up): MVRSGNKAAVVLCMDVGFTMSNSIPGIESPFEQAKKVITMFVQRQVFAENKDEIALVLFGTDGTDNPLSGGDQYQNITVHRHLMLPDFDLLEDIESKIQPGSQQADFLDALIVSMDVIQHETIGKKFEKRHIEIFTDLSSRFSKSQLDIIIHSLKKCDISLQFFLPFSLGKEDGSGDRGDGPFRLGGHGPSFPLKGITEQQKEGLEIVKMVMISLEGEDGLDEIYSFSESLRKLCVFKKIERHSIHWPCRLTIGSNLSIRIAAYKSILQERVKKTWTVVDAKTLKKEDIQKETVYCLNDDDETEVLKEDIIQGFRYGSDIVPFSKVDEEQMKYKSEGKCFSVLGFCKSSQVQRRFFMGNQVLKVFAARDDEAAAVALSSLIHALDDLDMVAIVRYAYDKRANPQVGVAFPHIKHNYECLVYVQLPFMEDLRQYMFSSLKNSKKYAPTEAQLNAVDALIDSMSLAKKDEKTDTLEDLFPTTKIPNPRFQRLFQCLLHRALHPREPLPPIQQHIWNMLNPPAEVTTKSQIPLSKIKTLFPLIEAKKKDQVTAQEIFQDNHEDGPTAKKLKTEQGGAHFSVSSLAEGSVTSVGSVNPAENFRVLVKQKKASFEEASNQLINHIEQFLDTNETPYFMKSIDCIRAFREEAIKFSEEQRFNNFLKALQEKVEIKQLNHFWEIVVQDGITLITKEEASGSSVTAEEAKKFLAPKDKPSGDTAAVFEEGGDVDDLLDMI
UniProt Q53S58, sequence (Q53S58 whole entry, looked up): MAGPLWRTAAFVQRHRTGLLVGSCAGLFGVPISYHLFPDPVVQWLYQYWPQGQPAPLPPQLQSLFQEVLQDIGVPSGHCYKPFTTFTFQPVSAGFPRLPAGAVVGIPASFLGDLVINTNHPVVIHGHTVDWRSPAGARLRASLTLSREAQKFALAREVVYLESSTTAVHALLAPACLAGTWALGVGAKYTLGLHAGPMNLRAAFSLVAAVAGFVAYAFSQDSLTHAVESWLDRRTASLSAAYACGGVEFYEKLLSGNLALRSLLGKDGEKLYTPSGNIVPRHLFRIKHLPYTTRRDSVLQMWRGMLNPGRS
UniProt Q8IZ69, sequence (Q8IZ69 whole entry, looked up): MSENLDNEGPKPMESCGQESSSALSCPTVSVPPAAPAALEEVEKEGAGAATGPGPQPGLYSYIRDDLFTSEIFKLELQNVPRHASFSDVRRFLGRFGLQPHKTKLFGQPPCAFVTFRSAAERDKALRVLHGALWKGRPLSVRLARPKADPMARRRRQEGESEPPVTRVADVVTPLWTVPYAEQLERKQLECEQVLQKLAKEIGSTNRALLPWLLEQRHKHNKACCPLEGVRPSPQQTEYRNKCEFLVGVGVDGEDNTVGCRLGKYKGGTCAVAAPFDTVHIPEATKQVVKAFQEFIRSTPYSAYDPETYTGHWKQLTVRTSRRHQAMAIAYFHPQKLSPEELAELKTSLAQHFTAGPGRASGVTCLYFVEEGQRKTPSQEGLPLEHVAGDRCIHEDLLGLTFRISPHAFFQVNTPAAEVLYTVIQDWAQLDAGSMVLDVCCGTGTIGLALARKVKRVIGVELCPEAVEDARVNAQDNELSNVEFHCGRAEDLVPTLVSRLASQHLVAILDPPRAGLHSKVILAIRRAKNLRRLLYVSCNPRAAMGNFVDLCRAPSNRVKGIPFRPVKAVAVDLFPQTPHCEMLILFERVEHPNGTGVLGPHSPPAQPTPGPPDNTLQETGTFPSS
UniProt Q16763, sequence (Q16763 whole entry, looked up): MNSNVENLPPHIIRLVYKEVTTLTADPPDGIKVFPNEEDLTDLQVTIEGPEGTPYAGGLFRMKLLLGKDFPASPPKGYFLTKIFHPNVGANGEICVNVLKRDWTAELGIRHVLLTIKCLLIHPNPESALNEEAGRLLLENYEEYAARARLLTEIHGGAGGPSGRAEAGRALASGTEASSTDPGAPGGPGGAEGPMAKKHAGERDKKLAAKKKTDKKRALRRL
UniProt P51668, sequence (P51668 whole entry, looked up): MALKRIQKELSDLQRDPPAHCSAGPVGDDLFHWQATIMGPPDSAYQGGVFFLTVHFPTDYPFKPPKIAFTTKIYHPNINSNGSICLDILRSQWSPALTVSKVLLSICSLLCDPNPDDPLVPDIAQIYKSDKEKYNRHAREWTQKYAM
UniProt Q9UDW1, sequence (Q9UDW1 whole entry, looked up): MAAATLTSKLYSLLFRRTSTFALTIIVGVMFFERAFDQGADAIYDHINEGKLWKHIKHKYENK
UniProt Q9C037, sequence (Q9C037 whole entry, looked up): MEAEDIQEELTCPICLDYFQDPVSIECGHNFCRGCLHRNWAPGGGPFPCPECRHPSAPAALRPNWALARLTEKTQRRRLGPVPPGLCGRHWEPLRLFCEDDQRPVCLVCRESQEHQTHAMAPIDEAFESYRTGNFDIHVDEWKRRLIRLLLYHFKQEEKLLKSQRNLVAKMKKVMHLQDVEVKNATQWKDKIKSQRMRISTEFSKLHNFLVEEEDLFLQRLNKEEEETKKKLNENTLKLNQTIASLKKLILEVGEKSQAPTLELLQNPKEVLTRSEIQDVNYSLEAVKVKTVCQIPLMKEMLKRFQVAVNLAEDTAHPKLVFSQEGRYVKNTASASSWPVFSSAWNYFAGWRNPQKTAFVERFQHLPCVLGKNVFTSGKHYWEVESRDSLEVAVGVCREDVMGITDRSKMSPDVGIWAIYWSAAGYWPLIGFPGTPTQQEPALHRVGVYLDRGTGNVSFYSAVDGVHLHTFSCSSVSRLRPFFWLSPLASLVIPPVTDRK
UniProt O60701, sequence (O60701 whole entry, looked up): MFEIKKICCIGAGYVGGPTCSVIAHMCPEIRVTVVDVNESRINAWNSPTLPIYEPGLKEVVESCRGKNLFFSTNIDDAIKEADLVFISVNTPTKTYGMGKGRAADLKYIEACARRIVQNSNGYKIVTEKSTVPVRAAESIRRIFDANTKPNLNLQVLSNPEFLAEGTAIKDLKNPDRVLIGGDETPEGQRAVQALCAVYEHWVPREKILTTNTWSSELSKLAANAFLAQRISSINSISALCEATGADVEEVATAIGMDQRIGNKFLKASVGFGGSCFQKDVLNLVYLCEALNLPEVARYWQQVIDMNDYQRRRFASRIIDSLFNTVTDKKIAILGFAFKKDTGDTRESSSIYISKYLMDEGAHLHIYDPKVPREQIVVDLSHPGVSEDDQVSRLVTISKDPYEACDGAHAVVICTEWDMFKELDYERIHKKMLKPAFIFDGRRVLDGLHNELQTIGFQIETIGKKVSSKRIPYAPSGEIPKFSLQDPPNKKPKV

Compound in the assay: c1cn2cc(-c3ccc4cn[nH]c4c3)nc(Nc3ccc(N4CCOCC4)cc3)c2n1 [entospletinib]
As to the kind of experiment: log2 fold change, soluble protein after heating vs DMSO (PISA); higher = thermal stabilisation; K562 cells, 10 uM, 30 min; active = over 0.2 and 3.5 SD of the protein, either way, in both replicates (recomputed). In a few lines:
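K562 cells at 2×10^6 cells/mL were treated with 10 μM compound for 30 min. Aliquots were heated for 3 min across 48°C-58°C, pooled, and extracted in PBS with 0.5% NP-40 at 4°C; soluble protein was the supernatant after 21,000xg for 90 min. Soluble protein was quantified by TMTpro 16plex LC-MS/MS with channel sums equalised, and reported as log2 fold change in thermal stability against DMSO controls, with values from duplicates.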
Consider UTP3 (UniProt Q9NQZ2), for which the log2 fold change was -0.009. With TRIM4 (UniProt Q9C037), the log2 fold change was 0.089. Turning to TRMT2A (UniProt Q8IZ69), the log2 fold change is 0.1. Take TMEM161A (UniProt Q9NX61): the log2 fold change was -0.026. UBE2D1 (UniProt P51668): the log2 fold change was -0.025. Turning to UBE2S (UniProt Q16763), the log2 fold change is -0.029. For UQCR10 (UniProt Q9UDW1), the log2 fold change was -0.002. Then VTA1 (UniProt Q9NP79), with -0.005. For XRCC5 (UniProt P13010), the log2 fold change is -0.039. Then TRAPPC13 isoform 5 (UniProt A5PLN9), with -0.022; and UTP4 (UniProt Q969X6), with -0.058; and UGDH (UniProt O60701), with -0.033.

Turning to TUBAL3 (UniProt A6NHL2), the log2 fold change was -0.351. Then USP15 (UniProt Q9Y4E8), with 0.018; and TRAPPC11 (UniProt Q7Z392), with 0.012.

In the case of TXNRD1 (UniProt Q16881), the log2 fold change was 0.054. As to TMEM87B (UniProt Q96K49), the log2 fold change was 0.063. Regarding VPS39 (UniProt Q96JC1), the log2 fold change is -0.007. Regarding USP7 (UniProt Q93009), the log2 fold change is -0.019. For WDR7 (UniProt Q9Y4E6), the log2 fold change is 0.126.

As to TMEM177 (UniProt Q53S58), the log2 fold change was 0.02.

On to USP25 isoform 3 (UniProt Q9UHP3), for which the log2 fold change is 0.

For VPS50 (UniProt Q96JG6), the log2 fold change was -0.045.
